The source of these data is PubChem BioAssay.

Test [1] in a line: A549 cell viability effects, profiling panel, calcein-AM fluorescence, 48 h, basal (AID 1162). To be noted: higher = more signal.
Test [2] can be described thus: adipocyte viability effects, profiling panel, cell-based, 3T3-L1 adipocytes, calcein-AM fluorescence, 48 h, basal (AID 1163). To be noted: 3T3-L1 adipocytes viability, higher = more signal.
Test [3] can be described thus: HepG2 cell viability effects, profiling panel, calcein-AM fluorescence, 48 h, basal (AID 1164). To be noted: higher = more signal.
The nature of test [4]: MM1S cell viability effects, profiling panel, calcein-AM fluorescence, 48 h, basal (AID 1165).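 Note: viability of MM1S multiple myeloma cells under basal unstimulated conditions.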 The conditions noted are these: higher = more signal.
Test [5] can be described thus: basal RPMI8226 viability, no added stimulus, profiling panel, cell-based, calcein-AM fluorescence, 48 h, PK04 Diversity Set (AID 1166).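 Note: cells grown under basal conditions without added stimulus.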 To be noted: RPMI8226 myeloma viability, higher = more signal.
The nature of test [6]: basal HepG2 mitochondrial membrane potential changes, profiling panel, cell-based, JC-1 fluorescence, 24 h, 100 nL compound (AID 1167). The conditions noted are these: higher = more signal.
Test [7] in a line: basal 3T3-L1 adipocyte mitochondrial potential changes, profiling panel, cell-based, JC-1 fluorescence, 3T3-L1 adipocytes, 24 h, 100 nL compound (AID 1168). To be noted: JC-1 mitochondrial fluorescence, higher = more signal, called active from +8 up or from −8 down.
Test [8] can be described thus: basal RPMI8226 mitochondrial membrane potential changes, profiling panel, cell-based, JC-1 fluorescence, 24 h, 100 nL compound (AID 1169). To be noted: RPMI8226 myeloma, JC-1 mitochondrial potential fluorescence, higher = more signal.
The nature of test [9]: basal MM1S mitochondrial membrane potential changes, profiling panel, cell-based, JC-1 fluorescence, 24 h, 100 nL compound (AID 1170). The conditions noted are these: higher = more signal.
Test [10] can be described thus: A549 lung cancer cell viability effects, profiling panel, resazurin fluorescence, 24 h, PK04 Diversity Set (AID 1171). The conditions noted are these: higher = more signal, called active from +8 up or from −8 down. In general terms: The colour change of resazurin is a common sign of viable cells or microbes.

Activity calls are given as the source filed them.
Note: test concentration not given here.

Regarding `CCCNC(=O)OC[C@H]1O[C@H](CCON=C[C@@H](NS(=O)(=O)c2ccc(C)cc2)[C@H](C)C=CCC(=O)OC)C=C[C@@H]1Oc1ccc(OC)cc1`, the z-score in test [1] is -0.321; in test [2] it was 0.973; in [3], -1.18; in [4], -0.0312; in test [5], -0.773; in test [6], 0.421. Moreover, the z-score in [7] is -2.4 (inactive); in test [8], -0.806; in [9] it was 0.364; in test [10], 0.141 (inactive).

With `CCOC(=O)NN=C1C[C@@H](O)[C@@H](O)[C@@H]2[C@@H]3C(=O)N(CC)C(=O)[C@@H]3CC[C@H]12`, the z-score in [1] is 0.258; in test [2], -0.588; in [3], 0.527; in test [4] it was 0.464; in [5], 0.268; in test [6], 0.987. For the same compound, the z-score was -0.557 (inactive) in test [7], -0.241 in [8], -0.809 in test [9] and -0.653 (inactive) in test [10].

Consider `C=CC[C@@H]1C=CC(ON=C(C)C)[C@@H](CO)O1` (stereo not given in full), for which the z-score in [1] is 1.08; in test [2], -0.521; in test [3], 0.389; in test [4] it was 0.255; in test [5], -0.153; in test [6], -0.459. The z-score was -0.346 (inactive) in test [7], 0.00663 in test [8], -0.644 in test [9] and -0.816 (inactive) in test [10].

`CC(C)=NOC(C)CN1CCCCc2nc(C)c(C)cc21` (stereo not given): the z-score in [1] was 0.0529; in test [2], -0.047; in test [3], -0.018; in test [4], -0.3; in test [5], -0.637; in test [6], -0.792. For the same compound, the z-score in test [7] was -0.78 (inactive); in test [8], -0.633; in [9] it was 0.354; in test [10], -0.585 (inactive).

Take `CC(=O)OC[C@H]1O[C@H](CC=NOC[C@@H](O)[C@H]2O[C@@H]3OC(C)(C)O[C@@H]3[C@H]2O)C=C[C@@H]1OC(C)=O`: the z-score in test [1] was 0.873; in test [2], -1; in test [3] it was -0.188; in test [4], 0.494; in test [5] it was -0.594; in test [6] it was 0.218. Moreover, the z-score was 0.555 (inactive) in [7], 0.632 in test [8], -0.527 in [9] and 0.0766 (inactive) in test [10].

In the case of `CC(=O)OC[C@H]1O[C@@H](ON=C(C)CCC(=O)OC[C@H]2O[C@H](C#Cc3ccccc3)C=C[C@@H]2Oc2ccc(C)cc2)[C@H](OC(C)=O)[C@@H](OC(C)=O)[C@@H]1OC(C)=O`, the z-score in [1] was 0.16; in [2], 0.57; in test [3] it was -0.325; in test [4], 0.0628; in [5], -0.062; in test [6] it was 0.632. The z-score in [7] is -1.55 (inactive); in [8] it was 0.393; in test [9] it was 0.69; in test [10] it was 0.221 (inactive).

With `CCOC(=O)[C@H](Cc1ccccc1)NC(=O)CCC1CC(OC(=O)NCCc2ccc(F)cc2)CC2(CCCC(COC(=O)NCc3cccc(C(F)(F)F)c3)O2)O1` (stereo not given in full), the z-score in [1] was -0.754; in test [2], 0.15; in test [3], -0.875; in test [4], -0.0822; in test [5], -1.82; in [6], 0.502. Further, the z-score in test [7] was -0.306 (inactive); in test [8], 0.562; in [9] it was 0.464; in test [10], 1.39 (inactive).

For the compound `Cc1ccc(S(=O)(=O)N[C@@H]2COC(=O)CC=C[C@@H](C)[C@H](NS(=O)(=O)c3ccc(C)cc3)COC(=O)[C@H](C)NC(=O)CC=C[C@H]2C)cc1`, the z-score in test [1] is 0.697; in test [2], -0.0454; in [3], 0.428; in [4], -0.987; in test [5], 0.158; in test [6] it was 0.209. Also, the z-score in test [7] was 0.099 (inactive); in [8], 0.389; in test [9] it was 1.03; in [10], -0.395 (inactive).

For `CSCC[C@@H]1NC(=O)CC=C[C@@H](C)COC(=O)[C@H](C)COC1=O`, the z-score in test [1] is 0.137; in test [2] it was 0.641; in test [3], 0.929; in test [4], 0.434; in test [5] it was 0.798; in [6], 1.16. In addition, the z-score in test [7] is 0.766 (inactive); in test [8] it was 0.0761; in test [9], 0.975; in test [10], -0.365 (inactive).

Turning to `CC(CCN1CCc2nc(-c3ccccc3)c(-c3ccccc3)cc2C1)=NOC(C)CN1CCCc2nc(C)c(C)cc21` (stereo not given), the z-score in [1] was 1.23; in test [2], 0.301; in test [3], 0.69; in test [4], -2.9; in test [5] it was -0.616; in test [6] it was 6.43. In addition, the z-score in test [7] is -1.28 (inactive); in [8], -0.866; in [9], -0.881; in test [10], 0.289 (inactive).

In the case of `CC(=O)OC[C@H]1O[C@H](CC=NOC(C)CN2CCCc3nc(C)c(C)cc32)C=C[C@@H]1OC(C)=O` (stereo not given in full), the z-score in test [1] was -0.234; in test [2], 0.114; in test [3], -0.806; in test [4], -2.94; in [5], -0.639; in [6] it was -0.706. The z-score was 0.264 (inactive) in test [7], -0.131 in test [8], -0.188 in test [9] and -0.135 (inactive) in [10].

As for `CCOC(=O)[C@H](Cc1ccccc1)NC(=O)CCC1CC(OC(=O)NCc2cccc3ccccc23)CC2(CCCC(COC(=O)NCCc3ccc(Cl)cc3)O2)O1` (stereo not given in full), the z-score is 0.893 in test [1]; 0.595 in test [2]; -0.397 in test [3]; 0.248 in test [4]; 0.859 in test [5]; -0.114 in [6]. For the same compound, the z-score is 0.237 (inactive) in test [7], -0.185 in test [8], -0.401 in test [9] and 0.895 (inactive) in test [10].

Turning to `CO[C@H]1COC(=O)CCC[C@H](C)[C@@H](OC)COC(=O)CC=C[C@@H]1C`, the z-score was 0.0792 in test [1]; 0.751 in [2]; 0.205 in test [3]; 0.105 in test [4]; 0.471 in test [5]; -0.503 in test [6]. For the same compound, the z-score is -0.713 (inactive) in test [7], -0.483 in test [8], -0.866 in test [9] and 0.0382 (inactive) in [10].
